Hits are enriched below; roughly 32% of the tested compounds scored in any of these assays.
PostGolgi ctrl = growth of the yeast control strain, post-Golgi counter-screen | efflux-deficient yeast background strain, growth absorbance A615, 16 h | inhibition, % at 10 µM | 98,000 compounds, 5% hits
CYP2C19 act = cytochrome P450 2C19 (human) activation. activation factor at 5 µM. recombinant CYP2C19, luciferin-H EGE luminescence; active compounds read high; 0 = fully inhibited enzyme, 1 = untreated enzyme. 96,000 tested, under 10 active. P33261;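 active means activation factor of at least 2 at 5 µM in the primary screen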;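 further: 0 = wells with 2.5 mM tranylcypromine and 1 = vehicle-only wells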
CYP2C9 act = CYP2C9 (human) activation; P11712; recombinant CYP2C9, luciferin-H conversion, luminescence; active compounds read high; factor 1 = untreated enzyme, 0 = blocked; activation factor at 5 µM; 96,000 compounds, 1.4% hits; AID 1024;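 active means activation factor of 2 or more for CYP2C9 at a 5 µM dose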;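 further: 0 = sulfaphenazole-blocked wells and 1 = vehicle-only wells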
Target sequence (P11712 whole entry, looked up): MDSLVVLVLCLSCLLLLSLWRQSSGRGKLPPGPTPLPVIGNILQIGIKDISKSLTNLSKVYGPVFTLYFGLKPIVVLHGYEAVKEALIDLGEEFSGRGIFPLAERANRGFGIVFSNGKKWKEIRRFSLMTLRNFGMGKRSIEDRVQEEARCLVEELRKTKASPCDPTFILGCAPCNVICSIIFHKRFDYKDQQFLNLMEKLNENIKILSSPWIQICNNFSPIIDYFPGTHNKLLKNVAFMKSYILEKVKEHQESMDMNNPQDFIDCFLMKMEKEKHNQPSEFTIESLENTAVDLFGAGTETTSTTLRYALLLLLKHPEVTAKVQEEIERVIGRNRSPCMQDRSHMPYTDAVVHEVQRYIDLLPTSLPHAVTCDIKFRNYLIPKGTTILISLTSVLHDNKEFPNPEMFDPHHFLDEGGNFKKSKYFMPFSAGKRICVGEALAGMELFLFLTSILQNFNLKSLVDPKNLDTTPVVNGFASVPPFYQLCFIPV
CYP2C9 inh = blocks human cytochrome P450 2C9; 96,000 compounds, 20% hits; CYP2C9 Supersomes, luciferin-H conversion, luminescence; inhibition, % at 5 µM; P11712; AID 777;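 active means blocking of liver enzyme CYP2C9 beyond about 50% at 5 µM, limit read from the data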
CYP2C19 inh = inhibitors of human CYP2C19 | CYP2C19 Supersomes, luciferin-H EGE luminescence, 30 min | inhibition, % at 5 µM | 96,000 compounds, 21% hits | AID 778;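 active means CYP2C19 inhibition above a set limit at 5 µM in the primary screen, cut at about 50% in these data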;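 further: plate controls were negative control wells for no effect and 2.5 mM tranylcypromine positive control for full effect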
PostGolgi yeast = growth inhibition of a yeast mutant, post-Golgi transport screen; post-Golgi transport phenotypic cell assay; inhibition, % at 10 µM; 98,000 compounds, 0.9% hits;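 further: yeast cells grown in 1536-well plates; yeast grown about 18 h at 30C before absorbance read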
Numbers without * were called inactive; · = no result given. Unless noted, no stated cut-off is given here; in the data, active means inhibition above about 30%; inactive means the rest.

SMILES	PostGolgi ctrl	CYP2C19 act	CYP2C9 act	CYP2C9 inh	CYP2C19 inh	PostGolgi yeast
Cn1c(=O)[nH]c(=O)c2c1nc(N1CCC(Cc3ccccc3)CC1)n2Cc1ccccc1	2	0.7	0.8	23	29	19
Cc1ccc(Nc2nc(C(=O)NCc3ccco3)cs2)cc1	3	0.1	0.1	91*	86*	16
Cc1[nH]c2ccccc2c1C(=O)CN1CCN(C/C=C/c2ccccc2)CC1	25	0.9	1.1	-6	6	0
C/C(N)=C(/C#N)C(=O)COC(=O)CCS(=O)(=O)c1ccccc1	-4	0.7	0.9	5	27	14
COCCCNc1c2c3c(cccc3[nH]c1=O)C(=O)c1ccccc1-2	19	0.6	0.4	61*	40	0
COC(=O)c1sccc1-n1cccc1C(=O)C(=O)N1CC(C)OC(C)C1 (stereo unspecified)	2	0.8	1.4	-38	18	4
NC(=O)c1ccsc1NC(=O)C1CCCCC1	15	0.4	0.7	33	63*	-1
Cc1cccc2nc(=S)n(C(=O)c3ccco3)n12	5	0.3	0.2	76*	73*	-1
COc1ccc(OC)c(NC(=O)Cn2cc(C#N)c3ccccc32)c1	11	0.2	0.2	80*	85*	2
COc1ccc(C(C(=O)NC2CCCC2)N2CCc3ccccc32)cc1 (stereo unspecified)	7	1.1	1	2	-14	2
CCOC(=O)N1CCN(S(=O)(=O)/C=C/c2ccccc2)CC1	11	0.1	1.1	-14	85*	-6
COc1ccc(N2CCN(c3nc4c(c(=O)n(C)c(=O)n4C)n3Cc3ccccc3)CC2)cc1	10	0.5	0.3	68*	49	13
CCc1ccc(NC2=NCC(=O)N2Cc2ccc3c(c2)OCO3)cc1	3	0.6	0.4	58*	36	-5
O=C(NCc1cccnc1)c1cccc(Cl)c1	17	0.3	1.2	-23	73*	4
O=C(O)CN(Cc1ccccc1)S(=O)(=O)c1ccc(F)cc1	2	1.2	0.5	47	-15	1
OC(CNC1CCCCC1)CN1CCN(CC(O)CNC2CCCCC2)CC1 (stereo unspecified)	·	1	1	-4	2	·
COCCCn1c(-c2ccco2)nc2ccccc2c1=O	24	0.8	0.8	24	20	-1
COc1ccc(C2Nc3ccccc3C(=O)N2c2ccc(C)cc2)cc1Cn1nnc2ccccc21 (stereo unspecified)	1	0.5	0.2	81*	51*	9
Cc1c(C(=O)O)oc2ccc(S(=O)(=O)N(CC(C)C)CC(C)C)cc12	-2	1.1	0.6	36	-5	-4
COc1ccc(CCNc2nc(-c3cccnc3)cs2)cc1OC	-3	0.2	0.9	10	84*	19
c1ccc(Cn2ncc3c(N4CCCCC4)ncnc32)cc1	3	0.3	0.7	30	67*	8
O=C(CC12CC3CC(C1)CC(CC(=O)N1CCCC1)(C3)C2)N1CCCC1	-6	1.1	1.1	-15	-8	-5
CCOC(=O)c1cc(C(=O)OCC)c2ccccn2c1=O	2	1	0.9	14	3	-1
Fc1ccc(C2CC(c3ccccc3)n3ncnc3N2)cc1 (stereo unspecified)	4	0.1	0.8	22	88*	5
Cc1nn(-c2nc3ccccc3n2Cc2ccccc2)c2c1C(=O)CC(C)(C)C2	26	0.5	0.3	66*	53*	-11
SMILES	PostGolgi ctrl	CYP2C19 act	CYP2C9 act	CYP2C9 inh	CYP2C19 inh	PostGolgi yeast
O=C1CSC(c2cn(-c3ccccc3)nc2-c2cc3ccccc3oc2=O)N1Cc1ccccc1 (stereo unspecified)	22	1.1	0.7	30	-12	-5
CN1CCN(CCCNC(=O)c2cn(C)c3ccc(S(=O)(=O)N(C)C)cc3c2=O)CC1	-3	1	1	4	1	-5
Cc1cc(NC(=O)CN2CCCC2c2nc3ccccc3s2)no1 (stereo unspecified)	27	0.8	0.8	24	20	-6
CN(CC(=O)N1CCc2ccccc21)S(=O)(=O)c1ccc(Cl)cc1	16	0.4	2.7*	-167	60*	8
O=c1cc(N2CCC3(CC2)OCCO3)[nH]c(=O)n1-c1ccc(Cl)cc1	2	1	1	4	2	5
O=C(Cc1sc(-c2ccccc2Cl)nc1-c1ccccc1)Nc1ccccc1	6	0.8	0.6	37	25	6
Cc1noc(C)c1S(=O)(=O)N1CCCC(C(=O)NCCc2ccccc2)C1 (stereo unspecified)	4	0.9	0.8	17	6	-4
COC(=O)/C=C/S(=O)(=O)c1ccc(NC(C)=O)cc1	3	1	1	1	-1	4
COc1cccc(C(=O)Nc2cccc(OC(C)=O)c2)c1	-2	0.7	0.9	6	25	-9
O=C(CSc1ncc(C(F)(F)F)cc1Cl)N1CCN(S(=O)(=O)c2ccccc2)CC1	15	0.2	1	0	81*	-4
CCn1cc(Br)c(C(=O)Nc2ccc(Cl)cc2Cl)n1	21	0.3	0.5	46	74*	-12
COc1ccc(C2C(C#N)=C(N)Oc3c2sc2nc(C)cc(C)c32)cc1 (stereo unspecified)	9	0.9	0.8	22	14	11
CCCCN(CCCC)Cc1cc2ccccc2c2c1COC2	-3	1	0.7	29	4	0
COc1ccc(OC)c2c1sc(=NC(=O)C(C)C)n2C	24	0.3	0.3	71*	71*	-4
CCOC(=O)N1CCC(N2Cc3cccc(C(=O)Nc4ccc(F)cc4)c3C2=O)CC1	9	0.6	0.1	90*	44	-6
Cn1nc(C(=O)NC2=NCCS2)ccc1=O	0	1.2	1.2	-24	-18	4
CC1CC(C)CN(CCOc2ccc(Cl)cc2Cl)C1 (stereo unspecified)	29	0	0.9	7	98*	89*
COc1ccccc1Oc1coc2cc(O)ccc2c1=O	9	0.9	2*	-96	7	-3
COc1ccc(-c2nc(SC)n(S(=O)(=O)c3ccccc3)n2)cc1	·	0.3	0.4	62*	69*	·
CCCN1CCN(C(=O)C2CCN(S(=O)(=O)c3ccc4c(c3)oc(=O)n4C)CC2)CC1	-2	1.1	1	-4	-10	-11
O=C(NC1CCCC1)C(c1ccc(O)cc1)N(CC1CCCO1)C(=O)C1COc2ccccc2O1 (stereo unspecified)	15	0.4	0.3	70*	56*	0
CCOC(=O)N1CCC(N2CCN(S(=O)(=O)c3ccc(Cl)cc3)CC2)CC1	8	0.8	0.9	13	15	-1
CC(C)(C)NC(=O)C12CCC(C)(c3nc4ccccc4nc31)C2(C)C (stereo unspecified)	10	0.8	0.8	19	22	8
Cc1onc(-c2c(F)cccc2Cl)c1C(=O)NCC1COc2ccccc2O1 (stereo unspecified)	37*	0.3	0.4	59*	70*	5
CCCn1c(SCC(=O)Nc2cccc(C(=O)OC)c2)nnc1-c1cccnc1	0	0.6	0.5	51*	43	12

Screens as filed in PubChem BioAssay.
